The residual activity is the signal under treatment as a percentage of the control signal.

Experiment [1] has as its target T1, Ephrin type-B receptor 2 (Homo sapiens) (UniProt P29323).
T1 sequence (whole entry): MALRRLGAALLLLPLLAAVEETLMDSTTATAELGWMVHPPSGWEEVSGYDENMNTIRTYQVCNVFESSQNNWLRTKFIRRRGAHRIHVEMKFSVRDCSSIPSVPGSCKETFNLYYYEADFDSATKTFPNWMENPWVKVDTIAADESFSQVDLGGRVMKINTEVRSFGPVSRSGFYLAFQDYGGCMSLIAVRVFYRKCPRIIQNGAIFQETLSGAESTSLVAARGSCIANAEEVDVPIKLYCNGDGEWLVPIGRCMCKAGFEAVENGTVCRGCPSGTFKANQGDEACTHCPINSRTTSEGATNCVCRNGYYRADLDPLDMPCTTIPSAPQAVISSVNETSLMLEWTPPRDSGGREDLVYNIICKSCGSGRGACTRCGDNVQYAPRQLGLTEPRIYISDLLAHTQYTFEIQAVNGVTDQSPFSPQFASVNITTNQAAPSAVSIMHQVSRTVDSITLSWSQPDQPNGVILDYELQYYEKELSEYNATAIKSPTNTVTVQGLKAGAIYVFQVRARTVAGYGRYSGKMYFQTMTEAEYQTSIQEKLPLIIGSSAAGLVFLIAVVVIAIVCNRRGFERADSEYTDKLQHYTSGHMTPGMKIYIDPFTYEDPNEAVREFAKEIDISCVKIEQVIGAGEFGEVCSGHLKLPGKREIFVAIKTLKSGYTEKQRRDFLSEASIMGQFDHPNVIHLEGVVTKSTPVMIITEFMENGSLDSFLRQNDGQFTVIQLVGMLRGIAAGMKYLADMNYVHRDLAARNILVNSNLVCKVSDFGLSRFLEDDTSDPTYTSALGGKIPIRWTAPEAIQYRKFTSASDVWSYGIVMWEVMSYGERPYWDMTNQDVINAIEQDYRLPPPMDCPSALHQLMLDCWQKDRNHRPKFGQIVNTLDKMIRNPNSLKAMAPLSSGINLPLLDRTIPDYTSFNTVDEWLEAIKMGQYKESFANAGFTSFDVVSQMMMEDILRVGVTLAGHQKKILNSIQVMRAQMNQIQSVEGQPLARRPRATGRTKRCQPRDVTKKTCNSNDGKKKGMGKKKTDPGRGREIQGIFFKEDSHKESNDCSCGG
As to conditions: at 1 µM; call rule not given here.

Experiment [2] addresses T1, Ephrin type-B receptor 2 (Homo sapiens). As to conditions: at 10 µM.
Experiment [3] deals with T2, Ephrin type-B receptor 3 (Homo sapiens) (UniProt P54753).
T2 sequence (whole entry): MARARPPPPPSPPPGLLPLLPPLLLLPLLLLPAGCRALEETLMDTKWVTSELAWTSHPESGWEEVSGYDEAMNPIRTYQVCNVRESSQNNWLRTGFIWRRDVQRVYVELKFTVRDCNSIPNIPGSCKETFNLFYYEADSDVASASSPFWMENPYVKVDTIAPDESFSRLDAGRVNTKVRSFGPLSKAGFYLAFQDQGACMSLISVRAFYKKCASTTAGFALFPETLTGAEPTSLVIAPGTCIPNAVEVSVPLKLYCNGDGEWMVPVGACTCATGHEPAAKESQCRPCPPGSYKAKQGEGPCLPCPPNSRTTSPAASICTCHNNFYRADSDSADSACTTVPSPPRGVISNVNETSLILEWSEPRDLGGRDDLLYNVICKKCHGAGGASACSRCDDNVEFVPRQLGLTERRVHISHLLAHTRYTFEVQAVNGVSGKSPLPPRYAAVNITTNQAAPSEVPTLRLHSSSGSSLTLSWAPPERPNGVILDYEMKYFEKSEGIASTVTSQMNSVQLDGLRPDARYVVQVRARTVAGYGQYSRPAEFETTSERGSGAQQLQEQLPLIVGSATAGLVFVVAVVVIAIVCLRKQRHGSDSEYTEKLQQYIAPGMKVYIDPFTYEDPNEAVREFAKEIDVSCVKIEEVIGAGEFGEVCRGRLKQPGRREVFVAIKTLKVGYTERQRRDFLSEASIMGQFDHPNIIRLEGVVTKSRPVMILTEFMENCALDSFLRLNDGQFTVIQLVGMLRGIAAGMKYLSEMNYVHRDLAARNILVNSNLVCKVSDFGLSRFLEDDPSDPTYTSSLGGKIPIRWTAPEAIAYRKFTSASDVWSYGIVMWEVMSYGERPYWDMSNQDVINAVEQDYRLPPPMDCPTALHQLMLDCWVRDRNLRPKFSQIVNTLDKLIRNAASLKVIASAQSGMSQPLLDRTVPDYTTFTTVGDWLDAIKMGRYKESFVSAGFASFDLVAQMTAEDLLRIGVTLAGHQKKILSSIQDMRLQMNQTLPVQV
As to conditions: at 1 µM.

The target of experiment [4] is T2, Ephrin type-B receptor 3 (Homo sapiens). As to conditions: at 10 µM.
Experiment [5] addresses T3, Ephrin type-B receptor 4 (Homo sapiens) (UniProt P54760).
T3 sequence (whole entry): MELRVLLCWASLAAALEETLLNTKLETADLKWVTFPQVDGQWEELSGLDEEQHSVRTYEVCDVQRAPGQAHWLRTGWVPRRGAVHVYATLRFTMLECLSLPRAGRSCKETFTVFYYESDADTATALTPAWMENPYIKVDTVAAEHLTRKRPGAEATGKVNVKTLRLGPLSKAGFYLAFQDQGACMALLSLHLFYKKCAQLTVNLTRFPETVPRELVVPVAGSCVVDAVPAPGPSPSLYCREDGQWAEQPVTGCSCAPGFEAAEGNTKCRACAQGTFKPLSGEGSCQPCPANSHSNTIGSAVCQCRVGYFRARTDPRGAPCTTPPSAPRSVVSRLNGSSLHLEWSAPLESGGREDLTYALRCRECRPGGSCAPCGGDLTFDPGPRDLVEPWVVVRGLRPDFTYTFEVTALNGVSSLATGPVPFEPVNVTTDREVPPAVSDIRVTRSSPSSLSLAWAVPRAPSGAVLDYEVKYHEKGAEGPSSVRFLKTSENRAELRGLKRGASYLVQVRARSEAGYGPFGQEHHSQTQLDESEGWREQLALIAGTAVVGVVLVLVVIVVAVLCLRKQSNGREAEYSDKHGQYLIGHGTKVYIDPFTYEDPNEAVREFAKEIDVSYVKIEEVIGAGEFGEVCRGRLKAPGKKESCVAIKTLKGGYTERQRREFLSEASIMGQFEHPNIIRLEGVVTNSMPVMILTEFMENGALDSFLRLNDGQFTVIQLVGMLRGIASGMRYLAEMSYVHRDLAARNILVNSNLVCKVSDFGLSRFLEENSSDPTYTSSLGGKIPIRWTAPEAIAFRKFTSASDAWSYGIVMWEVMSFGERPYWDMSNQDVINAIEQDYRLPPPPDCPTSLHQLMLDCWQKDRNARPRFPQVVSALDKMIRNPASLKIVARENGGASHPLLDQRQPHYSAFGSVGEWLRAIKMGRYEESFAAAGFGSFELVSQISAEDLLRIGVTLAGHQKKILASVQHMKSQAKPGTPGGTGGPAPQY
The conditions noted are these: at 1 µM.

For experiment [6], the target named is T3, Ephrin type-B receptor 4 (Homo sapiens). As to conditions: at 10 µM.
Experiment [7] addresses Receptor tyrosine-protein kinase erbB-4 (Homo sapiens) (UniProt Q15303). The conditions noted are these: at 1 µM.
Experiment [8] has the same target. As to conditions: at 10 µM.
The target of experiment [9] is Focal adhesion kinase 1 (Homo sapiens) (UniProt Q05397). As to conditions: at 1 µM.
Chain of Focal adhesion kinase 1 (Homo sapiens) (Q05397 2-1052 limits assumed): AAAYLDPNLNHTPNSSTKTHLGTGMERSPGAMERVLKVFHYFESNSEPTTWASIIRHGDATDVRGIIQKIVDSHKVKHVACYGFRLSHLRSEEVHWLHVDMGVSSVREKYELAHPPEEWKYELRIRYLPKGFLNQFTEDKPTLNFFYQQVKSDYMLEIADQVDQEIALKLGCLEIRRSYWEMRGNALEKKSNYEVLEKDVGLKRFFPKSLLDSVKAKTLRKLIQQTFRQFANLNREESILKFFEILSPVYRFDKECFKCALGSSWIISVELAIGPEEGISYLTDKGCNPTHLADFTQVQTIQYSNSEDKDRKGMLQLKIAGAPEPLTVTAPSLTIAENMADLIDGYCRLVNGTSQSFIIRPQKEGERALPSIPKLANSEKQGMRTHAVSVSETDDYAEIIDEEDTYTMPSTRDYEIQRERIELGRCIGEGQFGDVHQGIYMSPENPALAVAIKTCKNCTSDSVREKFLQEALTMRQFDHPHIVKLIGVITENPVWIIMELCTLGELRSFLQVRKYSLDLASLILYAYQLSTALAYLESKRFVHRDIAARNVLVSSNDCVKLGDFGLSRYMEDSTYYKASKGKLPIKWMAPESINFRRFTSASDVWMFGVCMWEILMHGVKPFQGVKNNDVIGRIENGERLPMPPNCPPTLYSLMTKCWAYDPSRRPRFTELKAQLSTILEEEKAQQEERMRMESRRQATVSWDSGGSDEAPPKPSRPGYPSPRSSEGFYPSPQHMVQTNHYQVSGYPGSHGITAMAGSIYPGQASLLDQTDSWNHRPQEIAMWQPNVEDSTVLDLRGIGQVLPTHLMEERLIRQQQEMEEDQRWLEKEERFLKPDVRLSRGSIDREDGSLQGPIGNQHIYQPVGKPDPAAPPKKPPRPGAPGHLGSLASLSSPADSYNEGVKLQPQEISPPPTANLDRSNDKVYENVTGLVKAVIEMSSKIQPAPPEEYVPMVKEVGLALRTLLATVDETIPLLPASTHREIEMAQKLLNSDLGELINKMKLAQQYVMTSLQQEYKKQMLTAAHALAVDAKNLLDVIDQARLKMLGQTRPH

Chain of Receptor tyrosine-protein kinase erbB-4 (Homo sapiens) (Q15303 whole entry): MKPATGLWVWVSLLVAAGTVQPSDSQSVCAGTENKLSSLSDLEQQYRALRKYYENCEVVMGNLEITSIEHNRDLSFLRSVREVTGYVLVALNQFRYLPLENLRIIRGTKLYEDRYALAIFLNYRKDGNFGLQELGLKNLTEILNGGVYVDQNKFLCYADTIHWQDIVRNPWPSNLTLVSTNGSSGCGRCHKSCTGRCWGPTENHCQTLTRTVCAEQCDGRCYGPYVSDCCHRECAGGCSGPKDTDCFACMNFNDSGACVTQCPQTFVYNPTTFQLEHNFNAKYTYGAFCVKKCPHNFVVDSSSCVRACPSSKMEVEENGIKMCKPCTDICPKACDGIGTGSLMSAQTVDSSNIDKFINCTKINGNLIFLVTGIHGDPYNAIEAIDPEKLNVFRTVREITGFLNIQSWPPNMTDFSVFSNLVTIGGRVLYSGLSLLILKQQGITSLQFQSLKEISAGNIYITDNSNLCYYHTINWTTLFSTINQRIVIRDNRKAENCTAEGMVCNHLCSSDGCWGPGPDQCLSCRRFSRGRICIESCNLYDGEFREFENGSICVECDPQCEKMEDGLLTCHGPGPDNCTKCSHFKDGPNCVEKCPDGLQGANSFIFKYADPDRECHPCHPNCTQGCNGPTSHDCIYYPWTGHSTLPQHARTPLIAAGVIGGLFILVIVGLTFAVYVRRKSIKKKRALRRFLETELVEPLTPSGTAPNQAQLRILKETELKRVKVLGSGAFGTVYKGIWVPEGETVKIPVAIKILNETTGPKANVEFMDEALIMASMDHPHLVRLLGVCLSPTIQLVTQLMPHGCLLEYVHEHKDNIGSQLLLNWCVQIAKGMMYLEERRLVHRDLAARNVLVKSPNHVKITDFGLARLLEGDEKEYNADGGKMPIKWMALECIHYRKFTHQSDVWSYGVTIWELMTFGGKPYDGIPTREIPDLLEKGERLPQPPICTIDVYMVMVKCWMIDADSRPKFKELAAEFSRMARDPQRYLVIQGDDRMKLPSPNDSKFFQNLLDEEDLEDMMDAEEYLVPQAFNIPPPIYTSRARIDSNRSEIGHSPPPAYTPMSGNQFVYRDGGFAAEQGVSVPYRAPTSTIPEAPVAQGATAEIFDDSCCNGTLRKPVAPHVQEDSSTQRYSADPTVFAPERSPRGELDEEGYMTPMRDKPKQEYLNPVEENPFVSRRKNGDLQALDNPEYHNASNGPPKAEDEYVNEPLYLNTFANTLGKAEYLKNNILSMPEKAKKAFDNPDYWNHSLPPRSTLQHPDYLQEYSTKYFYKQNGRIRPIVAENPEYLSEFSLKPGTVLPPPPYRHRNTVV

`C[C@@H](N)[C@H]1CC[C@H](C(=O)Nc2ccncc2)CC1`: the residual activity in experiment [1] is 90%; in experiment [2], 92%; in [3], 111% (inactive); in [4] it was 110%; in experiment [5], 108%; in experiment [6], 102%. The residual activity amounted to 109% in experiment [7], 113% in [8] and 104% in [9].
